Screening results deposited in PubChem BioAssay by National Center for Advancing Translational Sciences (NCATS).
HCMV antiviral – blocks human cytomegalovirus replication; HFF cells, HCMV-luciferase reporter, 72 h; active compounds read low; activity change, negative = inhibition, % at 57.5 µM; 4.5% of 410,000 active; AID 1259415; in the data active = activity change below about -60%; inconclusive = no clear call, values can overlap the other calls; inactive = above about -39%
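HFF cells seeded 16 h at 37C, treated with compounds, infected with luciferase-reporter HCMV at MOI 1 PFU/cell; luciferase read at 72 h post infection, normalized to buffer-only and Salinomycin controls.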
Marburg entry inh – Marburg virus entry inhibition. AID 540276. 1.8% of 300,000 active. Marburg virus pseudotyped entry inhibition, cell reporter. Potency, µM (doses to about 37.8 µM), without a hit: top-dose activity change, negative = inhibition, hits mostly inhibitors; calls by dose curve; tested in HEK293 cells; note: potency is the fitted concentration of half-maximal effect
FMDV inh – foot and mouth disease virus antiviral activity; AID 1159524; FMDV antiviral cell-based qHTS; Potency, µM (doses to about 57.9 µM), without a hit: at the highest dose activity change, negative = inhibition, hits mostly inhibitors; 1.2% of 410,000 active; calls by dose curve; tested in HEK293T cells; note: read-out not given here; potency is the fitted concentration of half-maximal effect; nearly all actives have a fitted effect of over 45% in size
LASV entry inh – blocks Lassa virus binding to or entry into cells | Lassa virus pseudotype entry inhibition, cell reporter | 1.2% of 300,000 active | Potency, µM (series often up to 37.9 µM), inactives show at the highest dose activity change, negative = inhibition, hits mostly inhibitors | AID 540256; calls by dose curve; tested in HEK293 cells; note: potency is the fitted concentration of half-maximal effect; nearly all actives have a fitted effect of over 50% in size
Numbers without * were called inactive; ? = inconclusive; . = not tested or not shown; [ ] = dose if it differs, or a comment. Rows were chosen to be rich in hits. Some 6.2% of all compounds tested hit in one or more screens of this group. % is set by controls: 0 for no effect and ±100 for the full control effect.

SMILES	HCMV antiviral	Marburg entry inh	FMDV inh	LASV entry inh
CC(=O)/C=C/c1ccccc1Oc1c(F)c(F)nc(F)c1F	-67.0*	.	31.6µM*	.
C[C@@H]1CN([C@H](C)CO)S(=O)(=O)c2ccc(C#Cc3ccccc3)cc2O[C@H]1CN(C)C(=O)Nc1ccc2c(c1)OCO2	-86.7*	.	-20.4%	.
CC1CCc2c(cc(-c3ccccc3)n2-c2ccc(C(=O)NC(C)C)cc2)C1 (configuration not stated)	-99.2*	.	-26.8%	?
O=C(Nc1ccc(N2CCOCC2)cc1)c1ccc([N+](=O)[O-])o1	-103.0*	?	27.1%	-28.0%[46.1 µM]
COc1cc(NC(=O)c2ccc([N+](=O)[O-])o2)ccc1NC(=O)c1cccs1	-4.4	?	-6.8%	?
CCOc1ccccc1CN(Cc1ccco1)S(=O)(=O)c1ccc(-n2cnnn2)c(OC)c1	-74.4*	?	41.9%	?
CCN(CC)CCCNC(=O)c1oc2c(c1C)-c1nn(Cc3ccc(Cl)cc3)cc1CC2	-96.6*	.	-26.7%	-19.2%[46.1 µM]
CCCn1c(=O)c2c(nc3n2CCCN3Cc2ccccc2)n(C)c1=O	-32.1	.	?	.
O=C(Nc1ccc(Cl)c(Cl)c1)c1ccccc1	2.5	.	5.4%	.
C[C@@]1(c2ccco2)NC(=O)NC1=O	.	9.6%	.	.
O=C(Nc1cc(F)ccc1F)N1C[C@H]2[C@@H](c3ccccc31)[C@H](CO)N2C(=O)c1ccccc1	41.9	.	.	.
O=C(N/N=C/c1ccco1)c1cc(C2CC2)nc2ccccc12	29.5	-35.6%	.	?
COc1ccc(CCN)cc1OC	17.7	.	-5.7%	.
Cc1ccc(C)c(N=Nc2ccc(O)c3ncccc23)c1	-83.7*	.	?	.
COc1cccc(Nc2nc(N)nc(CCl)n2)c1	-79.6*	?	15.7%	?
CN(CC(=O)Nc1ccc(Cl)c(C(F)(F)F)c1)C(=O)c1ccc(OCC2CCCO2)cc1 (configuration not stated)	-72.6*	?	?	?
COc1cc(OC)c2cc(C(=O)N/N=C/c3cccc(OC)c3O)[nH]c2c1	-103.8*	4.47µM*	-24.6%	?
O=C(Nc1ccc(N2CCOCC2)cc1)c1cn2ccccc2n1	14.8	?	-77.2%	7.94µM*
O=S(=O)(c1ccccc1Cl)N1CCCC1c1nc(-c2ccc(Cl)cc2)no1 (configuration not stated)	-67.9*	?	?	?
O=c1c2oc3ccccc3c2n(Cc2ccc(Cl)cc2)c(=O)n1Cc1ccc2c(c1)OCO2	?	.	12.0%	7.5%[46.1 µM]
CCOc1cc2[nH]c(=O)n(CCCCC(=O)N3CCCCCC3)c(=O)c2cc1OCC	-104.4*	7.9%	-19.9%	?
CC(=O)c1c(C)[nH]c(C(=O)OCc2cccc(Cl)c2)c1C	41.4	?	-16.8%	?
CCOC(=O)C(C)CC(C)C(=O)N1CCOCCOCCN(C(=O)C(C)CC(C)C(=O)OCC)CCOCC1 (configuration not stated)	36.8	-10.5%	-2.3%	0.1%
CCCCCCCCNCCS(=O)(=O)NCCCCCCCC	-101.8*	.	?	.
Cc1noc(-c2ccc(Cl)cc2)c1C(=O)O/N=C(\N)c1ccc(C(C)(C)C)cc1	-99.7*	?	25.1µM*	?
SMILES	HCMV antiviral	Marburg entry inh	FMDV inh	LASV entry inh
Cc1ccccc1C(=O)NC1(C(F)(F)F)N=C(c2ccccc2)N(Cc2ccccc2)C1=O (configuration not stated)	-23.8	?	-14.5%	-16.8%[46.1 µM]
O=C(NC(c1ccccc1)c1c(O)ccc2ccccc12)c1ccccc1Cl (configuration not stated)	16.6	-27.6%	?	?
COc1ccccc1C1CCN(C(=O)c2ccccc2)CC1	63.8	.	-22.9%	.
Oc1c(N=Nc2ccccn2)ccc2ccccc12	-101.4*	3.98µM*	-80.9%	1.58µM*
O=C(NNC(=O)c1ccccc1Cl)c1ccccc1Cl	73.2	28.0%[46.1 µM]	48.4%	3.5%
COc1ccc(Cn2c(=O)c3oc4ccccc4c3n(Cc3ccc(F)cc3)c2=O)cc1	-18.6	.	-12.2%	20.7%[46.1 µM]
CC(=O)c1c(C)[nH]c(C(=O)CSc2nc3ccccc3n2C)c1C	-77.5*	?	-31.1%	?
CN(C)c1ncc2nc(CCc3ccccc3)c(=O)n(C[C@H]3CCCO3)c2n1	.	.	11.0%	.
CSC1=C(C#N)C(=O)NC(c2ccc(Cl)cc2)S1 (configuration not stated)	-0.6	-11.8%[46.1 µM]	20µM*	-1.8%
Cc1ccc2[nH]c3c(c2c1)CN(C(=O)CN1C[C@@H](C)O[C@@H](C)C1)CC3	.	6.5%	.	.
COc1ccc(N(CC(=O)Nc2cc(C)on2)S(=O)(=O)c2cc(C)ccc2C)cc1	-91.0*	?	41.5%	-26.4%
CCOc1ccccc1NC(=O)CN(c1ccc(OC)cc1OC)S(=O)(=O)c1ccccc1[N+](=O)[O-]	?	10µM*	13.3%	0.8%[46.1 µM]
Cc1cc([N+](=O)[O-])ccc1NC(=O)Nc1ccccc1F	-60.7*	-0.4%[46.1 µM]	-14.9%	19.7%[46.1 µM]
Cc1ccc(C)c(CN2C(=O)c3ccccc3S(=O)c3ccc(C(=O)NCc4ccccc4)cc32)c1 (configuration not stated)	?	?	?	-20.0%[46.1 µM]
CN(C)C(=S)NC1CCS(=O)(=O)C1 (configuration not stated)	-24.7	-16.0%[46.1 µM]	-4.1%	0.5%
CCC(=O)C1=C(c2ccc(Cl)cc2)N(C(=O)CC)n2c(C)nnc2S1	-99.3*	.	0.0%	0.3%[46.1 µM]
O=C(Nc1ccc(Cl)c(S(=O)(=O)N2CCCCC2)c1)c1cnccn1	-2.7	.	-19.7%	.
Cc1cc(C)cc(NC(=O)CSc2oc(-c3cccs3)nc2S(=O)(=O)c2ccccc2)c1	1.4	-20.4%[46.1 µM]	0.0%	?
CC1=Nc2cc(C(=O)NCC3CCCO3)ccc2Sc2ccc(C)cc21 (configuration not stated)	-71.8*	.	10.8%	.
Cc1cc(C)c2nc(N3CCC(C(=O)NCCCN4CCCCC4)CC3)sc2c1	-103.3*	?	?	?
Cc1cc(C)nc(N/N=C2/CCCC/C2=C\c2ccccc2)n1	-113.5*	?	-22.2%	.
CCOC(=O)/C=c1\s/c(=C\c2ccccc2C)c(=O)n1CC(=O)NCc1ccc2c(c1)OCO2	3.1	-27.3%	19.4%	-20.1%
CC(C)C[C@H]1CN([C@@H](Cc2ccc(O)cc2)CN2CCC[C@@H]2CN2C(=O)C(=O)NC[C@@H]2Cc2ccccc2)C(=O)C(=O)N1CC1CCCCCC1	-65.0*	.	9.2%	.
C[C@@H](c1ccccc1)N1C[C@H](COCc2ccccc2)Oc2cc(N3CC[C@@H](N(C)C)C3)ccc2S1(=O)=O	?	.	7.9%	.
COc1cc(NC(=O)c2ccc(-c3nc(COc4ccccc4)c(C)o3)cc2)cc(OC)c1	-77.9*	.	0.0%	?
SMILES	HCMV antiviral	Marburg entry inh	FMDV inh	LASV entry inh
O=C(CSc1nc(=O)n(CCN2CCOCC2)c2c1CCC2)Nc1ccc(OC(F)(F)F)cc1	-60.0*	-23.8%[46.1 µM]	?	-6.0%
O=C(CN(c1ccccc1)S(=O)(=O)c1ccccc1)Nc1ccccc1C(=O)NCc1ccco1	-61.9*	?	-11.6%	?
COc1cc(C(=O)Nc2nc(-c3ccc(F)cc3)cs2)ccc1OCC(=O)N1CCOCC1	?	?	-62.5%	?
Cc1ccc(C(C[N+](=O)[O-])c2c(-c3ccccc3O)[nH][nH]c2=O)cc1 (configuration not stated)	-74.7*	?	?	-1.5%
Cc1cccc(C)c1OCc1nnc(SCC(=O)O)n1-c1c(C)cccc1C	-7.3	.	.	.
CC(=O)N1c2ccc(S(=O)(=O)N3CCN(c4cccc(Cl)c4)CC3)cc2CC1C (configuration not stated)	8.0	-0.6%[46.1 µM]	0.0%	-8.0%[46.1 µM]
